Screening data as filed in PubChem.
CBX7 AlphaScr = blocks human CBX7 binding to H3K27me3 peptide. AlphaScreen His6-CBX7 / biotin-H3K27me3 peptide binding; active compounds read low. normalised signal (fraction of DMSO) (no concentration beside the values). actives 1.1% (n = 66,000). AID 1224903; in the data active = normalised signal below about 0.5
Target sequence (O95931 whole entry, looked up): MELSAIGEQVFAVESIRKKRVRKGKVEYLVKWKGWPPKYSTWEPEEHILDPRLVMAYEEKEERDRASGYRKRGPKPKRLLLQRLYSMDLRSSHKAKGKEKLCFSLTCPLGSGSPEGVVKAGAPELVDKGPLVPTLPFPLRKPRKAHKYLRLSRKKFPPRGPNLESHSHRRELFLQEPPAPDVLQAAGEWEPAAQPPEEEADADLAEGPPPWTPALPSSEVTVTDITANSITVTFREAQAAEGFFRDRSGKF
* marks the source's active call; other numbers are inactive results. Many of the other results were omitted from the sample, so hits are more common in it than they were.

SMILES | CBX7 AlphaScr
N#Cc1nc(COc2ccc(Cl)cc2)oc1N1CCN(Cc2ccccc2)CC1 | 0.71
CCOc1ccc(-c2cc(C(=O)NCc3cccc(OC)c3)c3ccccc3n2)cc1 | 1
COc1ccc(S(=O)(=O)NCCc2c(C)[nH]c3ccc(C)cc23)cc1OC | 0.63
CCOC(=O)N1CCC(NC(=O)c2cccc3c2C(=O)N(c2ccc(OC)cc2)C3)CC1 | 0.47*
CCCc1noc(-c2cc(-c3ccncc3)nc3ccccc23)n1 | 0.44*
COC(=O)CCC1CN(Cc2ccccc2)CCC1N1CCc2cc(OC)c(OC)cc2C1 (centres undefined) | 1
COc1ccc(-c2cn(-c3ccc(F)cc3)c(SCC(=O)Nc3cccc(F)c3)n2)cc1OC | 0.39*
COc1ccc(NCC(O)Cn2c(C)c(C)c3ccccc32)c(OC)c1 (centres undefined) | 0.55
NC(=O)c1ccc(-n2nnnc2SCC(=O)Nc2ccccc2)cc1 | 1.1
COc1ccccc1N1CCN(c2ncnc3ccccc23)CC1 | 1
N#Cc1nc(COc2ccccc2)oc1N1CCCCC1 | 0.64
COCCCNC(=O)c1ccc2c(c1)ncn2-c1ccc(OC)cc1 | 1
CC(=O)c1cccc(Nc2nc(-c3c(C)nc4ncccn34)cs2)c1 | 0.85
N#Cc1nc(COc2ccc(F)cc2)oc1N1CCC(C(N)=O)CC1 | 0.99
COCCCNC(=O)c1cc(=O)[nH]c2ccc(S(=O)(=O)N3CCC(C)CC3)cc12 | 0.96
CC(CCc1ccccc1)NC(=O)Cn1c2c(c(-c3ccccc3Cl)cc1=O)CCC2 (centres undefined) | 1.1
CC1CCN(c2nc3ccc(C(=O)NCCCN4CCN(C5CCCCC5)CC4)cc3s2)CC1 | 1.4
O=C(O)c1cc(-c2ccc(-c3ccc(Cl)cc3)o2)nc2ccccc12 | 0.99
CCOC(=O)c1cnc2ccc(C)cc2c1Nc1ccc(OCC)cc1 | 0.93
CCN(CC)c1ccc(Nc2nc(-c3c(C)nc4ccccn34)cs2)cc1 | 0.076*
Cc1ccc(-n2c(-c3ccccc3)cc3c2CC(C)(C)CC3=O)cc1Cl | 0.82
COc1ccccc1OCc1nc(C#N)c(N(C)C)o1 | 0.95
COC(=O)CNc1c(-c2ccccn2)nc2ccccn12 | 0.28*
Cc1n[nH]c(C)c1CCCCOc1ccc(C(C)(C)C)cc1 | 0.82
Fc1ccc(CSc2nc3ccncc3n2Cc2cccc(F)c2)cc1 | 0.98
SMILES | CBX7 AlphaScr
COc1cc(OC)c(Nc2nnc(-c3cc4c(CO)cnc(C)c4oc3=O)s2)cc1Cl | 0.96
COc1ccc(-c2nnc(NC(=O)c3ccc(S(=O)(=O)N(C)C)cc3)o2)cc1 | 0.037*
O=C1CC(c2ccc(F)cc2)Sc2ccccc2N1 (centres undefined) | 0.89
O=C(CC1Oc2ccccc2NC1=O)NCCc1ccc(Cl)cc1 (centres undefined) | 0.97
CCCn1cc(C2CC(=O)N(c3ccccc3C)C2=O)c2ccccc21 (centres undefined) | 0.46*
COc1cc(OC)cc(-c2cc3nc(C)c(CCC(=O)NCCC4=CCCCC4)c(C)n3n2)c1 | 0.99
CCOC(=O)c1cnc2c(C)cc(C)cc2c1Nc1ccc(N2CCCCC2)cc1 | 0.28*
Cc1ccc(-c2nc(C(=O)NC3CCCC3)c(C)o2)cc1 | 1
CCOc1ccc(CCNC(=O)c2nc(-c3cccc(C)c3)oc2C)cc1OCC | 0.86
COc1ccc(-c2nc(-c3cccs3)c(-c3cccs3)[nH]2)cc1OC | 0.45*
COc1ccc(CCNc2oc(COc3ccc(Cl)cc3)nc2C#N)cc1OC | 0.95
CC1CCN(c2oc(COc3ccc(Cl)cc3)nc2C#N)CC1 | 0.36*
O=C1CCCc2c1cc(C(=O)NCCc1ccccc1)c(=O)n2-c1ccccc1 | 1.1
CCOc1ccc(CCN2C(=O)CC(Cc3ccc(C)cc3)C2=O)cc1OCC (centres undefined) | 1
COc1cc(Nc2nc(-c3ccc(CC(C)C)cc3)cs2)c(OC)cc1Cl | 0.48*
COc1cccc(-c2nn(C)c3sc(C(=O)Nc4cc(OC)ccc4OC)cc23)c1 | 0.86
COc1ccc(-c2nc(C(=O)NC(C)CCc3ccccc3)c(C)o2)cc1OC (centres undefined) | 0.96
CCC(C)(C)C1CCc2oc3ccc(NS(=O)(=O)c4cccs4)cc3c2C1 (centres undefined) | 0.42*
CCCC(=O)NC(c1ccc(C)cc1)c1cc(Cl)c2cccnc2c1O (centres undefined) | 0.72
Cc1ccc(CCNC(=O)CCN2C(=O)COc3ccccc32)cc1 | 0.95
COc1ccc(Nc2c(-c3ccccn3)nc3ccc(Br)cn23)cc1 | 0.84
Cc1ccc(NC(=O)C(Cc2ccccc2)N2C(=O)c3ccccc3C2=O)c(Br)c1 (centres undefined) | 0.84
Cc1ccc(C)c(N2CC(c3nc4ccccc4n3Cc3ccc(F)cc3)CC2=O)c1 (centres undefined) | 0.99
CCCCN(C)C(=O)CN1C(=O)CC(C)(C)Sc2ccccc21 | 1
COc1ccc(N2CCN(C(c3cccs3)C(C)NS(=O)(=O)c3ccccc3)CC2)cc1 (centres undefined) | 0.48*
SMILES | CBX7 AlphaScr
CN(Cc1ccccc1)C(=O)c1ccc2c(c1)NC(=O)c1ccccc1N2 | 0.9
CCCn1c(=O)c(C(=O)NC(C)c2ccccc2)c(O)c2ccccc21 (centres undefined) | 0.28*
CCC(=C(c1ccc(OC)cc1)c1ccc(OC)cc1)c1cn(CC(O)CN2CCCC2)c2ccccc12 (centres undefined) | 0.26*
CCOC(=O)c1cnc2ccc(OCC)cc2c1NCc1ccc(F)cc1 | 1.4
CCOC(=O)c1cnc2c(C(F)(F)F)cccc2c1Nc1ccc(NC(C)=O)cc1 | 0.86
Cn1c(=O)c(=O)n(C)c2cc(S(=O)(=O)N3CCCC3C(=O)NCCc3ccccc3)ccc21 (centres undefined) | 1.3
Cc1ccc(-c2nc3cnccn3c2Nc2ccc(C(C)C)cc2)cc1 | 0.91
O=C(CSc1ncc(-c2ccc(Cl)cc2)[nH]1)NC1CCCCC1 | 0.87
Cc1nnc(NC(=O)c2ccc(S(=O)(=O)N(C)c3ccccc3)cc2)o1 | 0.78
Cc1cc(NC2c3ccccc3C(=O)N2Cc2ccccc2)ccc1Br (centres undefined) | 0.65
O=c1[nH]c2ccc(NCc3ccc(F)cc3)cc2[nH]1 | 0.92
COc1ccc(CNc2ccc3c(c2)ncn3C)c(OC)c1 | 0.96
CCN(Cc1ccccc1)S(=O)(=O)c1ccc2c(c1)CCN2C(=O)CCC(=O)O | 1
Cc1ccc(S(=O)(=O)CCc2nnc(NC(=O)c3ccccc3)s2)cc1 | 1
CCCCN(C)C(=O)c1ccc2c(c1)N(Cc1ccc(Cl)cc1)C(=O)c1ccccc1S2=O (centres undefined) | 0.99
COc1ccc(CNc2ccc3c(c2)ncn3-c2ccc(C)cc2)cc1 | 0.27*
Cc1ccccc1-c1nc(CSCC(=O)N2CCCC2)c(C)o1 | 0.87
CC1CCCN(c2nc(-c3ccc(Br)cc3)nc3ccccc23)C1 (centres undefined) | 1.2
CN(C(=O)Cn1ncc2c1-c1ccccc1OC2)c1ccccc1 | 0.99
CCOc1ccc2nc(N3CCCC(C(=O)N4CCN(CC)CC4)C3)sc2c1 (centres undefined) | 0.43*
COc1cccc(OC)c1C(=O)Nc1ccc(S(=O)(=O)Nc2nccs2)cc1 | 1
CCCn1cnc2cc(NCc3ccc(OC)cc3OC)ccc21 | 0.88
CCCCn1c(C2CC(=O)N(c3ccc(C)c(C)c3)C2)nc2ccccc21 (centres undefined) | 0.92
COc1ccc(CN2C(=O)c3cccnc3C2Nc2ccc(Br)c(C)c2)cc1 (centres undefined) | 0.15*
